Sampled rows, rich in hits. Any-hit rate of the full collection: about 12%.
G9a inh: qHTS Assay for Inhibitors of Histone Lysine Methyltransferase G9a; actives 8.8% (n = 350,000); Potency, µM (highest dose often 102 µM), usual class: inhibitors; G9a H3K9 monomethylation, AlphaScreen, 2 h; Histone-lysine N-methyltransferase EHMT2 (Homo sapiens), Q96KQ7; further: nearly all actives have a fitted effect of over 75% in size
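Signal arises when biotinylated H3K9 peptide, once monomethylated, bridges streptavidin donor and antibody-captured acceptor beads. Enzyme at 20 nM was preincubated 15 min with test compounds; peptide 500 nM and SAM 20 uM then reacted for 2 h.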
HP1b chromo inh: HTS for Inhibitors of HP1-beta Chromodomain Interactions with Methylated Histone Tails | Potency, µM (top dose mostly 114 µM), actives largely listed as inhibitors | AlphaScreen HP1-beta / biotin-H3K9me3 peptide binding | actives 0.56% (n = 390,000) | Chromobox protein homolog 1 (Homo sapiens), P83916; further: nearly all actives have a fitted effect of over 70% in size
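Compound inhibition of the preformed complex between 50 nM HP1-beta and 50 nM biotinylated H3K9me3 peptide was read by AlphaScreen. Buffer was PBS pH 7.4 with 0.01% Tween-20. Incubations ran 30 min at room temperature, with 10 ug/mL donor/acceptor beads.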
Sfp inh: qHTS Assay for Inhibitors of Bacillus subtilis Sfp phosphopantetheinyl transferase (PPTase) | Biochemical Sfp PPTase activity, qHTS | Potency, µM, usual class: inhibitors | 4'-phosphopantetheinyl transferase ffp (Bacillus subtilis), Q9F4F7 | actives 3.5% (n = 310,000);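 further: the enzyme is Sfp with the accession as filed and its product quenches rhodamine fluorescence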
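After 15 min at room temperature with compound, 15 nM Sfp received 5 uM rhodamine-CoA plus 12.5 uM BHQ-2-ybbR (50 mM Hepes pH 7.6, 10 mM MgCl2). Rate came from the fluorescence difference over 30 min, ex 525/em 598 nm.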
JMJD2A Tudor inh: qHTS Assay for Inhibitors of JMJD2A-Tudor Domain; Lysine-specific demethylase 4A (Homo sapiens), O75164; AlphaScreen JMJD2A-Tudor / H3K4me3 peptide binding; Potency, µM (series often up to 114 µM), actives largely listed as inhibitors; actives 4.4% (n = 390,000); AID 504339, 2011; further: nearly all actives have a fitted effect of over 50% in size
BAZ2B inh: qHTS Assay for Inhibitors of BAZ2B; Bromodomain adjacent to zinc finger domain protein 2B (Homo sapiens), Q9UIF8; actives 4.4% (n = 360,000); Potency, µM (doses to about 114 µM), most hits filed as inhibitors; AlphaScreen BAZ2B-H3K14Ac peptide displacement; further: nearly all actives have a fitted effect of over 60% in size
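AlphaScreen displacement: compounds (up to 110uM) incubated 30 min at room temperature with a preformed 50 nM BAZ2B/50 nM biotinylated H3K14Ac peptide complex in PBS pH 7.4 with Tween-20. Donor and acceptor beads at 10 ug/mL final added, 20 min light-protected before reading.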
TDP1 inh: qHTS Assay for Inhibitors of Tyrosyl-DNA Phosphodiesterase (TDP1). AID 485290, 2010. recombinant TDP1, AlphaScreen DNA substrate cleavage. Potency, µM (highest dose often 130 µM), usual class: inhibitors. actives 0.28% (n = 350,000). Tyrosyl-DNA phosphodiesterase 1 (Homo sapiens), Q9NUW8; further: nearly all actives have a fitted effect of over 40% in size
Target sequence (Q9NUW8 whole entry, looked up): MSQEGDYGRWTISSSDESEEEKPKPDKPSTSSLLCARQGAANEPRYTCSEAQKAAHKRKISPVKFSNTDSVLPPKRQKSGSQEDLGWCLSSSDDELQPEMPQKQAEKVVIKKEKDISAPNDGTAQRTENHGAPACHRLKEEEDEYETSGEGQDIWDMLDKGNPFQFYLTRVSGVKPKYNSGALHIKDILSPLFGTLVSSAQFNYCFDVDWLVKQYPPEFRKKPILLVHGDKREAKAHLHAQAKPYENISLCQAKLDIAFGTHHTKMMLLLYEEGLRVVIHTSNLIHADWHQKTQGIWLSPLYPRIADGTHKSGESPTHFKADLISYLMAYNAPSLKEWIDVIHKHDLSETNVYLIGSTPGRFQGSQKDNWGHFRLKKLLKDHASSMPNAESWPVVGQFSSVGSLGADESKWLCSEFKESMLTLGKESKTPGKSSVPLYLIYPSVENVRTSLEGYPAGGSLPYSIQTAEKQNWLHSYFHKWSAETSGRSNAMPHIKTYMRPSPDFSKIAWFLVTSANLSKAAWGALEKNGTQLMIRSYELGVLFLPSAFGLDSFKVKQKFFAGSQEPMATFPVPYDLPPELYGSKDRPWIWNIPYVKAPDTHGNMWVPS
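Steps: enzyme plus compound, 15 min RT; add biotin/phosphotyrosine-FITC oligonucleotide (15 nM final), react 5 min; add donor/acceptor beads (10 ug/ml final), 10 min; read AlphaScreen. Tdp1 at 1 nM final.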
Numbers stand for hits; - = inactive; ? = inconclusive; . = not tested or not shown; [ ] = dose if it differs, or a comment. The call rests on the fitted dose curve; in most records, active means well fitted curve in the direction sought with a large enough effect; inconclusive means small, poorly fitted or top-dose-only effect, or another doubt; inactive means no such curve, though single readings can be large; an effect the other way counts as inactive or inconclusive.

SMILES	G9a inh	HP1b chromo inh	Sfp inh	JMJD2A Tudor inh	BAZ2B inh	TDP1 inh
Cc1ccc(NC(=O)CCNS(=O)(=O)c2ccc3c(c2)CCC(=O)N3)cc1F	-	-	-	-	-	.
COc1cc(NC(=O)CCn2c(=S)oc3ccccc32)cc(OC)c1OC	-	-	-	-	-	.
COc1ccc(NCc2cccn2-c2nnc(N3CCC(C)CC3)s2)c(OC)c1	5.62µM	?	.	28.2µM	?	-
CCOC(=O)CNS(=O)(=O)c1cc(-c2nn(C)c(=O)c3ccccc23)ccc1C	?	-	-	?	56µM	50µM
Cc1ccc(/C=N/N=C2/NC(=O)C(CC(=O)N3CCOCC3)S2)cc1 (stereo not given)	28µM	-	40µM	-	?	-
CCn1c(O)c(C=C2N=c3ccccc3=N2)sc1=S	?	-	-	-	-	-
CC(=O)Nc1cc(-c2ccccc2)ccc1O	28µM	-	-	-	-	-
COc1ccc(C=NNC(=S)NN=Cc2ccc(OC)c(OC)c2)cc1OC	.	-	.	?	.	.
CCCN(CCO)CCCc1ccccc1	?	?	?	2.8µM	?	-
Cc1ccc(/C=C/C(=O)Nc2ccccc2C(N)=O)o1	10µM	-	.	-	-	-
Cc1cccc(N2C(S)=C(C#N)C(=O)NC2c2ccco2)c1 (stereo not given)	.	-	-	-	-	-
NC(=O)c1cc([N+](=O)[O-])c(Cl)cc1NCc1cccnc1	-[2.33 µM]	-	.	-	-	-
Cc1nnc(SCC(=O)NCc2ccc3c(c2)OCO3)[nH]c1=O	50µM	-	?	-	-	-
O=C1CCCC2=C1C1(CCSC1)N=C(Nc1nc3ccccc3o1)N2 (stereo not given)	.	.	.	-	.	-
Cc1ccc(S(=O)(=O)Nc2ccccc2C(=O)Nc2nc(-c3ccc(F)cc3)cs2)cc1	-	-	-	?	-	-
COc1ccc(N2CCN(CCCNC(=O)c3sc4ncccc4c3-n3cccc3)CC2)cc1	16µM	-	.	40µM	35µM	-
CC(=O)N(C1CC(C)C(C#N)(C#N)C1(C#N)C#N)N(C)C (stereo not given)	13µM	-	10µM	-	-	-
CCCOc1cccc(C2C(C(=O)c3ccc(C)o3)=C(O)C(=O)N2c2nc(C)c(C(C)=O)s2)c1 (stereo not given)	16µM	-	-	-	56µM	-
Fc1ccc(CO/N=C2\CCCc3nonc32)cc1	-	-	-	-	-	-
CCOC(=O)c1cc(-c2ccc(OC)c(S(=O)(=O)NC3CCCCC3)c2)on1	-	-	.	-	-	-
Cc1cccc(OCC(=O)NCc2cc(C)nc3ccccc23)c1	-	-	-	-	-	-
CCOc1ccc(CCNC(=O)c2cc3cccc4c3n2CCS4)cc1	-	-	.	-	-	-
COc1ccc(CNc2ccc3c(c2)CCC3)cc1Br	35µM	-	-	-	-	-
Cc1ccc(-n2nc(C)c3c(C)c(CCC(=O)NCC4CCCO4)c(=O)n(C)c32)cc1 (stereo not given)	.	-	-	-	-	-
Clc1ccc(-c2csc(N/N=C/c3cccnc3)n2)c(Cl)c1	?	-	?	?	?	79µM
SMILES	G9a inh	HP1b chromo inh	Sfp inh	JMJD2A Tudor inh	BAZ2B inh	TDP1 inh
O=C(Cc1cccc2ccccc12)Nc1ccc(N2CCOCC2)cc1	.	-	-	-	50µM	-
COc1cnc(-c2ccccn2)[nH]c1=O	-	-	10µM	40µM	1.3µM	-
CCc1cccc(CC)c1NC1=NS(=O)(=O)c2ccccc21	-	-	.	-	-	-
Oc1ccc(C2Oc3cc(O)cc(O)c3CC2O)cc1 (stereo not given)	-[2.33 µM]	.	-	.	.	-
CCNC(=S)N/N=C(\C)c1ccc2ccccc2c1OC(F)F	45µM	?	-	?	?	-
CC(C)C(NC(=O)OCc1ccccc1)C(=O)OCC(=O)NCc1ccco1 (stereo not given)	-	-	56µM	56µM	50µM	-
Cc1cccc(OCC(=O)NC(=S)N2CCCc3ccccc32)c1	11.2µM	?	79.4µM	50.1µM	44.7µM	-
CN1CCN(CCCNC(=O)c2ccc(Cn3c(=S)[nH]c4ccc(Br)cc4c3=O)cc2)CC1	32µM	-	-	?	?	-
CCc1cnc2c(c1SCC(=O)NCc1ccccc1Cl)c(=O)n(C)c(=O)n2C	-	?	.	-	-	-
CCc1ccc(C2=NN(CCC(=O)NC(C)CCc3ccccc3)C(=O)CC2)cc1 (stereo not given)	-	-	-	-	-	-
Cc1ccc(Cl)cc1N1CCN(CCCNC(=O)c2ccc3nc(N4CCCCC4)sc3c2)CC1	-	-	.	?	-	-
OCCCNc1nc(-c2ccccc2)nc2c1oc1ccccc12	50.1µM	-	-	-	?	-
Cc1nnc(N2C(=O)c3oc4ccccc4c(=O)c3C2c2ccco2)s1 (stereo not given)	20µM	-	?	-	-	.
Cc1ccccc1NC(=O)CC1SCCNC1=O (stereo not given)	-	-	22µM	-	-	-
CCn1cnc2cc(NCc3ccc(N(C)C)cc3)ccc21	11.2µM	31.6µM	-	10µM	10µM	-
Clc1ccc(N/N=C/c2cccnc2)cc1	3.98µM	-	-	?	?	-
Fc1ccccc1-c1csc(=Nc2cccnc2)n1CCCn1ccnc1	45µM	-	-	?	45µM	-
COc1cccc(C2c3c(ncn(-c4ccc5c(c4)OCO5)c3=N)Oc3ccc4ccccc4c32)c1 (stereo not given)	.	.	.	?	.	-
Cc1ccc(NC(=O)CSc2nnc(COc3ccc(Cl)cc3)o2)cc1	-	-	.	-	-	-
C=C(C)CSc1nc2nc(C)c(Br)cc2[nH]1	7.1µM	.	-	.	-	-
S=C1NC2=C(CCCC2)C2(CCCCC2)N1	7.1µM	-	-	-	-	-
CC(=O)NC1=CC(=O)c2nonc2C1=O	.	-	.	?	.	.
N#Cc1nc(COc2ccc(Cl)cc2Cl)oc1N1CCOCC1	?	-	-	?	45µM	-
